The record followed here is PubChem BioAssay (Tox21).

Values joined by “and” are separate entries in the source; they are usually repeats but may differ in a detail not shown here. Equal values may be shown once. Results filed as inconclusive are left out. Some structures have more than one record in an assay (separate samples or runs), and their calls can disagree. Active and inactive are the calls of the source. Unless noted, calls come from the whole dose curve; as a rule, active = well fitted curve in the direction sought with a large enough effect in the repeat runs; inconclusive = weak or mixed curves; inactive = no such curve, though single readings can be large; an effect the other way counts as inactive or inconclusive.

Test [1] can be described thus: qHTS assay for small molecules that induce genotoxicity in human embryonic kidney cells expressing luciferase-tagged ATAD5 (AID 651632). Note: nearly all actives have a fitted effect of over 15% in size. The method, boiled down:
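DMSO vehicle served as the control. HEK293T reporter cells, 16 hr at 37C, then 30 min Amplite at room temperature; ATAD5 induction is measured as luciferase activity.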
A general note: Quantitative high-throughput screening tests each substance at several concentrations.

Test [2] in a line: qHTS assay for small molecule agonists of the p53 signaling pathway - cell viability (AID 651633; calls by dose curve;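 note: p53RE-bla HCT reporter cells with a stable beta-lactamase p53 reporter; series mostly up to about 83 µM; nearly all actives have a fitted effect of over 30% in size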). The method, boiled down: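 p53RE-bla cells were treated with compound for 16 hours at 37 C. Cytotoxicity was then measured as CellTiter-Glo luminescence after 30 min at room temperature.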
Test [3] is described as follows: qHTS assay for small molecules that induce genotoxicity in human embryonic kidney cells expressing luciferase-tagged ATAD5 - cell viability (AID 651634; calls by dose curve; note: nearly all actives have a fitted effect of over 25% in size). In outline: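 Here HEK293T cells with the ATAD5 luciferase reporter are incubated with test compounds for 15.5 hr, and cytotoxicity is then gauged by measuring protease activity in live cells using fluorescence.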

Test [4] in a line: qHTS assay for small molecule disruptors of the mitochondrial membrane potential - cell viability (AID 720634; calls by dose curve; note: nearly all actives have a fitted effect of over 20% in size; note: potency is the fitted concentration of half-maximal effect). In outline: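 Viability of HepG2 cells is scored from ATP content by luminescence; cells are exposed to compound for 1 hr at 37 C and 5% CO2, then dosed with m-MPI dye before the CellTiter-Glo reagent.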
The nature of test [5]: qHTS assay for small molecule disruptors of the mitochondrial membrane potential (AID 720635). Note: potency is the fitted concentration of half-maximal effect. In outline:
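HepG2 cells exposed to compound 1 hr at 37C, then Mito-MPS dye 30 min. Ratio read of aggregate (540/590 nm) versus monomer (490/535 nm) fluorescence.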

A short description of test [6]: qHTS assay to test for compound auto fluorescence at 590 nm (red) in HepG2 cells (AID 720674). In outline:
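Fluorescence at 590 nm emission following 540 nm excitation was recorded from HepG2 wells one hour after compound transfer, with DMSO-only wells as vehicle and Rose Bengal sodium equivalency as the scale.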

The nature of test [7]: qHTS assay to test for compound auto fluorescence at 535 nm (green) in HepG2 cells (AID 720675).
The nature of test [8]: qHTS assay to test for compound auto fluorescence at 460 nm (blue) in HEK293 cells (AID 720678). The method, boiled down:
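Cells were seeded and left to adhere for 4-5 hr at 37C. Compounds were then pin-transferred. After an overnight incubation at 37C under 5% CO2, intrinsic fluorescence at 405/460 nm was measured and referenced to triamterene.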

Test [9] in a line: qHTS assay to test for compound auto fluorescence at 590 nm (red) in HEK293 cells (AID 720679). The method, boiled down: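 Each well held 2,000 HEK293 cells in medium containing 10% dialyzed FBS. Following 4-5 hr attachment at 37C, 23 nL test compound or DMSO was added; plates sat overnight, and red fluorescence (540/590nm) was recorded.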
A short description of test [10]: qHTS assay for small molecule agonists of the p53 signaling pathway (AID 651631; calls by dose curve; note: nearly all actives have a fitted effect of over 15% in size). The method, boiled down: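 HCT-116 cells carrying a beta-lactamase reporter under p53 response elements were dosed with compound for 16 h at 37 °C. LiveBLAzer B/G FRET substrate was then added for 2 h at room temperature, and fluorescence intensity was read to detect pathway agonism.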

For the compound `CCCC[N+]1(C)CCCCC1`, the compound was classed as inactive in test [1], in test [6], in test [7], in test [8] and in [9]. Further, the Potency entry in test [2], in [3], in test [4] and in [5] was “inactive” each time.
For `O=C(O)c1nc(Cl)ccc1Cl`, the Potency result in test [10], in [2], in test [3] and in [4] was “inactive” throughout. Also, the call in test [1], in test [7], in test [8] and in [9] was inactive.
Take `C[N+](C)(C)Cc1ccccc1`: the result in test [1], in test [6], in test [7], in test [8] and in test [9] was inactive. The Potency result in test [2], in [3], in [4] and in test [5] was “inactive” in each case.
As to `Oc1cccc2cccnc12`, the Potency result in [3] and in [4] was “inactive” throughout. For the same compound, the compound was called inactive in [7], in test [8] and in test [9].
Take `CN(C)[C@@H]1C(=O)C(C(N)=O)=C(O)[C@@]2(O)C(=O)C3=C(O)c4c(O)cccc4[C@@](C)(O)[C@H]3[C@H](O)[C@@H]12`: the Potency result in [3] and in test [4] was “inactive” throughout. In addition, in [5], the Potency entry is “inactive and 34.4 µM (active)”. In addition, the outcome in [7], in test [8] and in test [9] was inactive.
As to `O=C(O)CCl`, the Potency result in test [2], in test [3] and in test [4] was “inactive” each time. In addition, the result in test [7], in [8] and in [9] was inactive.
For `O=c1[nH]c(=O)n(Cl)c(=O)n1Cl`, the compound was called inactive in test [1], in test [7], in test [8] and in test [9]. The Potency entry in [3], in [4] and in test [5] was “inactive” in each case.
As for `CCCC[n+]1ccccc1C`, the result in [1], in test [6], in test [7], in [8] and in [9] was inactive. The Potency entry in test [2], in test [3] and in test [4] was “inactive” each time.
Turning to `CCn1cc[n+](C)c1C`, the outcome in [1], in [7], in test [8] and in [9] was inactive. Besides, the Potency entry in test [2], in test [3] and in test [4] was “inactive” throughout.
`CCCCCCCCn1cc[n+](C)c1`: the outcome in test [1], in test [7], in test [8] and in test [9] was inactive. Also, the Potency entry in [2], in [3] and in test [4] was “inactive” in each case.
As to `Nc1ccc(Cl)cc1`, the call in test [1], in test [7], in [8] and in test [9] was inactive. The Potency entry in test [2], in test [3] and in [4] was “inactive” in each case.
Regarding `CC[N+]1(C)CCCC1`, the compound was classed as inactive in test [1], in test [6], in test [7], in [8] and in test [9]. The Potency result in [2], in test [3] and in [4] was “inactive” each time.
With `CCCCn1cc[n+](C)c1C`, the compound was called inactive in test [1], in [7], in [8] and in test [9]. The Potency entry in [2], in test [3] and in [4] was “inactive” throughout.
In the case of `CCCCn1cc[n+](C)c1`, the Potency result in test [3] and in [4] was “inactive” in each case. The result in [7], in test [8] and in test [9] was inactive.
`CC(=O)O`: the Potency result in test [2] and in test [3] was “inactive” throughout. Further, the outcome in test [7], in [8] and in [9] was inactive.
For the compound `Cc1cc(Cl)ccc1N`, the outcome in test [1], in test [7], in test [8] and in [9] was inactive. Also, the Potency entry in [2], in [3] and in [4] was “inactive” throughout.
For `CCCn1cc[n+](C)c1`, the compound was called inactive in [1], in test [7], in test [8] and in test [9]. For the same compound, the Potency result in test [3] and in test [4] was “inactive” each time.
With `CCCC[n+]1ccccc1`, the call in [1], in test [6], in test [7], in [8] and in test [9] was inactive. Also, the Potency entry in test [2], in test [3] and in test [4] was “inactive” in each case.
For `O=S(=O)(O)O`, the Potency result in test [3] and in [4] was “inactive” each time. Also, the compound was classed as inactive in [6], in test [7], in test [8] and in test [9].
As for `O=[N+]([O-])O`, the Potency result in test [3] was “inactive”. For the same compound, the compound was called inactive in [7], in [8] and in [9].
Regarding `CCC[N+]1(C)CCCC1`, the call in test [1], in test [7], in [8] and in test [9] was inactive. Further, the Potency entry in test [2], in [3] and in test [4] was “inactive” throughout.
Take `CC[N+](CC)(CC)CC`: the Potency entry in [2], in test [3] and in test [4] was “inactive” in each case. Also, the call in test [7], in test [8] and in test [9] was inactive.
Turning to `CCC[N+]1(C)CCCCC1`, the call in test [1], in test [7], in test [8] and in test [9] was inactive. Moreover, the Potency entry in test [2], in test [3] and in [4] was “inactive” throughout.
For the compound `CCCCCCCCCCCC(=O)O`, the compound was classed as inactive in test [1], in [6], in [7], in [8] and in [9]. In addition, the Potency result in test [2], in [3] and in test [4] was “inactive” in each case.
For `O=c1nc(O)n(Cl)c(=O)n1Cl`, the result in test [1], in test [6], in test [7], in [8] and in [9] was inactive. Also, the Potency entry in test [3] and in test [4] was “inactive” in each case.
On to `O=C(O)c1ccccc1O`, for which the Potency entry in test [3] is “inactive”.
On to `C=CCOC(Cn1ccnc1)c1ccc(Cl)cc1Cl` (stereo unspecified), for which the call in test [1], in test [7], in test [8] and in test [9] was inactive. Besides, the Potency entry in test [2], in test [3] and in test [4] was “inactive” throughout.
Turning to `CCCCCC[n+]1ccccc1`, the call in [1], in test [7], in [8] and in test [9] was inactive. The Potency result in test [2], in test [3] and in test [4] was “inactive” in each case.
Turning to `O=C(O)C(Cl)Cl`, the result in test [1], in [7], in test [8] and in test [9] was inactive. The Potency entry in test [2], in test [3] and in [4] was “inactive” throughout.
With `CC[n+]1ccccc1`, the result in test [1], in [7], in test [8] and in [9] was inactive. The Potency entry in [2], in test [3] and in test [4] was “inactive” throughout.
As for `CCCCCCCCCCCCn1cc[n+](C)c1`, the result in [1], in [7], in test [8] and in [9] was inactive. Moreover, in [4], the Potency was 154 nM (active) and inactive.
As to `CCCCCCCCCCn1cc[n+](C)c1`, the compound was classed as inactive in test [1], in [7], in test [8] and in test [9]. The Potency result in test [2], in test [3] and in test [4] was “inactive” throughout.
Regarding `CCCC[n+]1ccc(C)cc1`, the outcome in [1], in test [6], in test [7], in [8] and in [9] was inactive. The Potency entry in test [2] and in test [3] was “inactive” in each case. In test [4], the Potency entry was “inactive and 48.3 µM (active)”.
Regarding `COc1ccccc1N`, the compound was classed as inactive in test [1], in test [6], in [7], in [8] and in test [9]. Also, the Potency entry in [2], in test [3] and in [4] was “inactive” each time.
Consider `CCCCCCCCCCCCOS(=O)(=O)O`, for which the result in test [1], in test [7], in test [8] and in [9] was inactive. Also, the Potency entry in test [3] and in test [4] was “inactive” throughout.
For the compound `CC(Cl)(Cl)C(=O)O`, the compound was called inactive in [1], in test [6], in test [7], in test [8] and in [9]. Moreover, the Potency entry in test [3], in test [4] and in test [5] was “inactive” each time.
